# Experimental data as given in PubChem BioAssay (Tox21).
# Where “and” joins values, the source holds several entries; their conditions need not be identical. Identical values can stand only once. Results filed as inconclusive are left out. Where a call stands in place of a potency, no number is given. Some structures have more than one record in an assay (separate samples or runs), and their calls can disagree. Calls of active or inactive are those of the source. Calls come from the whole dose curve; as a rule, active = well fitted curve in the direction sought with a large enough effect in the repeat runs; inconclusive = weak or mixed curves; inactive = no such curve, though single readings can be large; an effect the other way counts as inactive or inconclusive.
# Test: qHTS assay to identify small molecule agonists of the retinoic acid receptor (RAR) signaling pathway (AID 1159553); note: potency is the fitted concentration of half-maximal effect
# Conditions: C3RL4 RARE luciferase reporter, agonist, 6 h; series mostly up to 73.3 µM
# How it was run: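 Quantitative high-throughput format: the Tox21 10K library was tested on C3RL4 RARE-luciferase cells for 6 hr at 37 C and 5% CO2, with luminescence measured after a 30 min room-temperature reagent step.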
row,Structure (SMILES),Potency
1,CCCC[n+]1ccc(C)cc1,inactive
2,CCC(=O)C(CC(C)N(C)C)(c1ccccc1)c1ccccc1 (stereo unspecified),inactive
3,Nc1ccc(-c2ccc(N)cc2)cc1,inactive
4,CCNc1nc(Cl)nc(NCC)n1,inactive
5,O=[N+]([O-])c1ccccc1O,inactive
6,O=C(O)C(Cl)(Cl)Cl,inactive
7,Cc1cc(-c2ccc(N)c(C)c2)ccc1N,15.1 µM (active)
8,O=C(O)c1ccccc1O,inactive
9,CCOP(=S)(OCC)Oc1ccc2c(C)c(Cl)c(=O)oc2c1,inactive and 11.9 µM (active)
10,COCC(=O)N(c1c(C)cccc1C)C(C)C(=O)OC (stereo unspecified),inactive
11,COc1ccccc1N,inactive
12,OCCOc1ccccc1,inactive
13,C[C@]12CCC(=O)C=C1CC[C@@H]1[C@@H]2CC[C@]2(C)C(=O)CC[C@@H]12,inactive
14,CC[N+](CC)(CC)CC,inactive
15,O=C(O)CCl,inactive
16,COP(=O)(OC)C(O)C(Cl)(Cl)Cl (stereo unspecified),inactive
17,C1CCC(NC2CCCCC2)CC1,inactive
18,CCn1cc[n+](C)c1C,inactive
19,Cc1cc(Cl)ccc1N,inactive
20,CCCCCCCCCCCC(=O)O,inactive
21,O=[N+]([O-])O,inactive
22,CCCCCCCCn1cc[n+](C)c1,inactive
23,CCCC[n+]1ccccc1,inactive
24,CC[n+]1ccccc1,inactive

# Test: qHTS assay to identify small molecule antagonists of the estrogen related receptor (ERR) signaling pathway - cell viability counter screen (AID 1224818);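 note: viability measured after 17.5 h of compound exposure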
# Conditions: ERR reporter cell line viability counter screen; series mostly up to 46.1 µM
# How it was run: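 Quantitative high-throughput viability counter screen in ERR cells. Compounds (DMSO) incubated 17.5 h at 37 C; read-out was CellTiter-Fluor fluorescence.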
row,Structure (SMILES),outcome
1,O=P1(N(CCCl)CCCl)NCCCO1 (stereo unspecified),inactive
2,CC[N+](CC)(CC)CC,inactive
3,Nc1ccc(Cl)cc1,inactive

# Test: qHTS assay to identify small molecule antagonists of the estrogen related receptor signaling pathway with the pleiotropic PPARgamma coactivator (PGC) cell viability counter screen (AID 1224822; note: potency is the fitted concentration of half-maximal effect)
# Conditions: ERR/PGC reporter cell line viability counter screen; series mostly up to 46.1 µM
# How it was run: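 Cytotoxicity in the PGC/ERR cell line is assessed with CellTiter-Fluor, read as fluorescence intensity 30 min after reagent addition, following 17.5 h compound treatment at 37 C.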
row,Structure (SMILES),Potency
1,O=P1(N(CCCl)CCCl)NCCCO1 (stereo unspecified),inactive
2,Oc1cccc2cccnc12,0.727 µM (active)
3,CC[N+](CC)(CC)CC,inactive
4,Nc1ccc(Cl)cc1,inactive

# Test: qHTS assay to identify small molecule antagonists of the estrogen related receptor (ERR) signaling pathway from Tox21 library - cell viability counter screen (AID 1224834); note: nearly all actives have a fitted effect of over 30% in size; note: potency is the fitted concentration of half-maximal effect
# Conditions: ERR reporter cells viability, CellTiter-Fluor, 17.5 h; series mostly up to 92.4 µM
# How it was run: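 Compounds in DMSO were pinned onto ERR cells that had been incubated for 6 h, and the plates were held at 37 C for 17.5 h. CellTiter-Fluor reagent was then added and fluorescence was measured after 30 min.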
row,Structure (SMILES),Potency
1,CC(=O)[O][Hg][c]1ccccc1,2.41 µM (active) and 3.86 µM (active) and 7.5 µM (active)
2,CCCC[n+]1ccc(C)cc1,inactive and 68.2 µM (active)
3,Cc1cc(Cl)ccc1OCC(=O)O,inactive
4,CCC(=O)C(CC(C)N(C)C)(c1ccccc1)c1ccccc1 (stereo unspecified),inactive
5,Nc1ccc(-c2ccc(N)cc2)cc1,inactive
6,CCNc1nc(Cl)nc(NCC)n1,inactive
7,O=[N+]([O-])c1ccccc1O,inactive
8,O=C(O)C(Cl)(Cl)Cl,inactive
9,Cc1cc(-c2ccc(N)c(C)c2)ccc1N,inactive
10,O=P1(N(CCCl)CCCl)NCCCO1 (stereo unspecified),inactive
11,O=C(O)c1ccccc1O,inactive
12,CCOP(=S)(OCC)Oc1ccc2c(C)c(Cl)c(=O)oc2c1,inactive
13,Oc1ccccc1-c1ccccc1,inactive
14,COCC(=O)N(c1c(C)cccc1C)C(C)C(=O)OC (stereo unspecified),inactive
15,COc1ccccc1N,inactive
16,Oc1cccc2cccnc12,2.74 µM (active) and 2.43 µM (active) and inactive
17,OCCOc1ccccc1,inactive
18,C[C@]12CCC(=O)C=C1CC[C@@H]1[C@@H]2CC[C@]2(C)C(=O)CC[C@@H]12,inactive
19,CC[N+](CC)(CC)CC,inactive
20,O=C(O)CCl,inactive
21,COP(=O)(OC)C(O)C(Cl)(Cl)Cl (stereo unspecified),inactive
22,C1CCC(NC2CCCCC2)CC1,inactive
23,CCn1cc[n+](C)c1C,inactive
24,Cc1cc(Cl)ccc1N,inactive
25,CCCCCCCCCCCC(=O)O,inactive
26,CCCCCC[n+]1ccccc1,inactive
27,O=[N+]([O-])O,inactive
28,CCCC[n+]1ccccc1,inactive
29,CC[n+]1ccccc1,inactive and 30.4 µM (active)
30,CNC,inactive
